Bioassay records from PubChem BioAssay.
In the library only some 12% were active in any assay of this set; here they are far more common.
Sm TGR block: blocks Schistosoma mansoni thioredoxin glutathione reductase; Q962Y6; purified TGR, DTNB reduction, TNB absorbance 405 nm; Potency, µM (series often up to 114 µM), without a hit: at the highest dose activity change, negative = inhibition, usual class: inhibitors; 3% of 360,000 active; AID 485364; further: on the % scale 0 is the no-effect control and ±100 the full control effect; nearly all actives have a fitted effect of over 60% in size
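First, TGR (20 nM dispensed) and NADPH were mixed with compound. Second, a 15 min room-temperature incubation followed. Third, further NADPH and then DTNB were added to start the reaction. Finally, TNB absorbance was monitored kinetically.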
AmpC inh detg: blocks E. coli AmpC beta-lactamase in detergent assay. Potency, µM (doses to about 114 µM), inactives show top-dose activity change, negative = inhibition, actives largely listed as inhibitors. P00811. AmpC hydrolysis of nitrocefin, absorbance 480 nm, 0.01% Triton. 0.041% of 370,000 active;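 further: 0% = no-compound wells and -100% = no-enzyme wells; nearly all actives have a fitted effect of over 25% in size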
Target sequence (P00811 whole entry, looked up): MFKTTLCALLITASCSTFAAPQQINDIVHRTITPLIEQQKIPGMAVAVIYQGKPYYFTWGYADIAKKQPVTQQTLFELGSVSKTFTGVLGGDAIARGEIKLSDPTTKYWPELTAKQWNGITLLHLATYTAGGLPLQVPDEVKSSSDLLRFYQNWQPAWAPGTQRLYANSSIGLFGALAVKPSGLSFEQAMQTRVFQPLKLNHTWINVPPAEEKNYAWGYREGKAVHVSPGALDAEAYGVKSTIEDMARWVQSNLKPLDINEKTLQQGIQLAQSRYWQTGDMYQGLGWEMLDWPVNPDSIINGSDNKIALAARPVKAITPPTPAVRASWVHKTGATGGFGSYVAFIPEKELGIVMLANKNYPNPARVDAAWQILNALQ
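AmpC (5.3 nM in the dispensed reagent) in 20 mM phosphate pH 7.0 with 0.01% (detergent screen) or 0.0001% Triton X-100 was preincubated with compounds for 15 min at room temperature. Nitrocefin was then added from an 800 uM solution, and hydrolysis was followed at 480 nm.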
SARS PLpro yeast: SARS-CoV PLP inhibition in yeast; Potency, µM (doses to about 32.9 µM), inactives show at the top dose activity, positive = growth rescue, actives largely listed as activators; AID 485353; 0.19% of 330,000 active; S. cerevisiae expressing SARS-CoV PLpro, growth rescue; calls by dose curve; further: 0% is about no effect; nearly all actives have a fitted effect of over 55% in size
Pf growth 96h: P. falciparum growth inhibition at 96 hour, primary screen for plastid delayed-death inhibitors. 6.9% of 320,000 active. AID 504834. Potency, µM (doses to about 28.7 µM), inactives show at the highest dose activity change, negative = inhibition, hits mostly inhibitors. P. falciparum luciferase reporter growth, 96 h; further: on the % scale 0 is the no-effect control and ±100 the full control effect
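Erythrocytes infected with luciferase-expressing P. falciparum were dispensed at 2% hematocrit and 0.05% parasitemia (final), then incubated with compounds 96 hours at 37 C in 5% CO2. Luminescence after detection reagent addition reported growth.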
AmpC inh no detg: blocks E. coli AmpC beta-lactamase in detergent-free assay. AmpC nitrocefin hydrolysis, absorbance 480 nm, 0.0001% Triton. Potency, µM (titrated, usually from 57.1 µM), without a hit: top-dose activity change, negative = inhibition, usual class: inhibitors. P00811. 0.52% of 330,000 active;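 further: plate controls were no compound for no effect and no enzyme for full effect; nearly all actives have a fitted effect of over 20% in size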
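AmpC (5.3 nM in the dispensed reagent) in 20 mM phosphate pH 7.0 with 0.01% (detergent screen) or 0.0001% Triton X-100 was preincubated with compounds for 15 min at room temperature. Nitrocefin was then added from an 800 uM solution, and hydrolysis was followed at 480 nm.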
Pf growth 48h: inhibits P. falciparum growth in the first generation, 48 h | 5.9% of 310,000 active | P. falciparum luciferase growth in erythrocytes, 48 h | Potency, µM (series often up to 28.7 µM), for inactives: top-dose activity change, negative = inhibition, actives largely listed as inhibitors; further: on the % scale 0 is the no-effect control and ±100 the full control effect
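Luciferase-expressing parasites in RBCs, 2% Hct / 0.1% parasitemia final; RPMI 1640 + 0.5% Albumax; 37 C, 5% CO2, one generation; luminescence read-out, lower signal = inhibition.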
* marks the source's active call; other numbers are inactive results; ? = inconclusive; nt = no result shown; [ ] = another dose, or the depositor's remark. Unless noted, the call rests on the fitted dose curve; in most records, active means well fitted curve in the direction sought with a large enough effect; inconclusive means small, poorly fitted or top-dose-only effect, or another doubt; inactive means no such curve, though single readings can be large; an effect the other way counts as inactive or inconclusive. Potency means the concentration at half of the fitted maximal effect.

SMILES	Sm TGR block	AmpC inh detg	SARS PLpro yeast	Pf growth 96h	AmpC inh no detg	Pf growth 48h
COC(=O)C1=C(c2ccc(Cl)c(C(F)(F)F)c2)C[C@@H]2CC[C@H]1N2C(=O)NCCNC(C)=O	-2%	8%	0%	-8%	128%	?
CN(C)Cc1cc(C(C)(C)C)c(O)c(C(C)(C)C)c1	22µM*	-7%	-10%	1µM*	-17%	29%
N#Cc1c(/N=C/c2ccco2)oc(-c2ccccc2)c1-c1ccccc1	?	?	0%	27%	-46%	17µM*
Cc1ccc(NC(=O)COc2coc(CN3CCc4ccccc43)cc2=O)cc1Cl	-2%	-8%	0%	23%	101%	-16%
O=C(NCCCCC(NC(=O)C1CCCCC1)C(=O)O)c1ccccc1 (stereo not drawn)	-4%	-7%	3%	8.3µM*	-7%	?
O=C(Cn1ncc2c(=O)oc3ccccc3c21)N1CCC(N2CCCCC2)CC1	-1%	?	-2%	12µM*	5%	17%
Oc1[nH]c2ccccc2c1N=Nc1nc(Nc2ccccc2)nc(N2CCOCC2)n1	-3%	9%	1%	?	-26%	6.6µM*
Cc1c(C(=O)Nc2cc(S(=O)(=O)N3CCOCC3)ccc2N2CCOCC2)oc2ccccc12	4%	?	-1%	?	-7%	10µM*
COc1ccc(S(=O)(=O)Nc2ccccc2OC)cc1NC(=O)CC1CC2CCC1C2 (stereo not drawn)	0%	-17%	7%	?	-19%	-4%
CCOc1ccc(NC(=S)Nc2ccc(OCC)cc2)cc1	15%	5%	1%	?	14%	-19%
CCCN(CC(=O)Nc1ccccc1C)C(=O)c1ccc(C)c(S(=O)(=O)N2CCCCC2)c1	-1%	-19%	-6%	?	14%	?
O=C(N=C1SC2CS(=O)(=O)CC2N1c1ccc(Cl)c(Cl)c1)C1CCCO1 (stereo not drawn)	-3%	4%	-1%	28%	39%	-4%
CCOC(=O)c1ccccc1NC(=O)c1c(-c2ccccc2)noc1C	17%	2%	nt	nt	nt	nt
O=C(CCC(=O)c1ccc(Cl)cc1)OCC(=O)c1ccccc1	22%	-2%	-1%	?	-30%	9%
Cc1ccc(S(=O)(=O)c2c(N)n(Cc3ccco3)c3nc4ccccc4nc23)cc1C	10µM*	0%	-2%	nt	-41%	10µM*
O=C1c2ccccc2NC(c2ccc(Cl)cc2Cl)N1O (stereo not drawn)	-2%	-1%	14µM*	-29%	26%	?
COc1ccccc1CCNC(=O)Cc1c(C)c2c(cc(C)c3c(C)coc32)oc1=O	2%	4%	nt	nt	nt	nt
CCc1ccc(CNc2ncc(-c3cccc(OC)c3)n2C)cc1	-5%	-3%	nt	nt	nt	nt
COc1cc(Cl)c(C)cc1NC(=O)c1nn(-c2ccc(C)cc2)c(=O)n(C)c1=O	9%	16%	nt	nt	nt	nt
COCC(C)OC(=O)c1c(N)n(Cc2ccco2)c2nc3ccccc3nc12 (stereo not drawn)	10µM*	-4%	-2%	nt	-22%	nt
Cc1nn(C)c(Cl)c1CN1CCCC(CCC(=O)NCc2ccccc2F)C1 (stereo not drawn)	-8%[57.1 µM]	-5%	-1%	-13%	-3%	9%
COc1ccccc1-c1cc(C(=O)N/N=C/c2cccs2)c2ccccc2n1	-5%	-7%	-16%	4.1µM*	-3%	nt
O=C(O)c1cccc([N+](=O)[O-])c1C(=O)Nc1cccc2ccccc12	-24%	-1%	-9%	53%	-21%	-7%
O=C1CC(c2ccccc2)CN1C(=O)c1cncc(Br)c1 (stereo not drawn)	5%	1%	0%	48%	-28%	25%
COc1cccc(/C=C2\SC(=S)N(CCCC(=O)N(CCO)c3ccccc3)C2=O)c1	-11%	-14%	9%	1.9µM*	174%	12µM*
SMILES	Sm TGR block	AmpC inh detg	SARS PLpro yeast	Pf growth 96h	AmpC inh no detg	Pf growth 48h
COc1ccc(CN2C(=O)C(C)Oc3ccccc32)cc1 (stereo not drawn)	-9%	-16%	0%	?	-17%	-7%
CC(C)Oc1ccc(S(=O)(=O)N2CCOCC2)cc1NC(=O)c1cc([N+](=O)[O-])ccc1N1CCOCC1	-1%	-10%	6%	12µM*	138%	13µM*
COC(=O)C1=C(c2ccc(F)cc2OCc2ccccc2)C[C@@H]2CC[C@H]1N2C(=O)NCCOc1ccc(OC)cc1	9%	1%	1%	3.3µM*	6%	?
Cc1ccc(-n2nc(CO)c(C(=O)NCCCCc3ccccc3)n2)cc1	2%	20%	nt	nt	nt	nt
Cc1cccc(NC(=S)/N=C(\N)Nc2nc(C)c3ccccc3n2)c1	6%	0%	?	10µM*	-33%	-2%
CCc1ccc(-n2c(=O)c3c4c(sc3n(CC(=O)NC(C)CC)c2=O)CCCC4)cc1 (stereo not drawn)	-3%	0%	nt	nt	nt	nt
O=C(Nc1cccc2nsnc12)c1ccc(-c2ccc(Br)cc2)o1	35µM*	-2%	-7%	22%	-23%	39%
C=CCn1c(CCC(=O)O)ccc1-c1ccc(OC)cc1	45µM*	-3%	-2%	-25%	-25%	-1%
C/C(=N\NC(=O)c1nnn(-c2nonc2N)c1-c1ccc2c(c1)OCO2)c1ccccc1	-5%	4%	3%	15µM*	-17%	?
CN1CCN(c2nc(-c3ccccn3)nc3ccccc23)CC1	-9%	1%	0%	5.9µM*	13%	nt
CC(=O)c1cccc(Nc2nc(-c3sc(C)nc3C)cs2)c1	1%	0%	-7%	362%	76%	-20%
CC(C)CC(=O)NC(=S)NNC(=O)c1ccc(NC(=O)C2CCCCC2)cc1	-14%	-11%	16%	13µM*	-35%	?
Cc1cccc(-c2nc(CS(=O)CC(=O)N3CCCCC3)c(C)o2)c1 (stereo not drawn)	35µM*	?	-2%	-96%	6%	nt
CC(C)(C)OC(=O)N1CCCN(C(=O)Nc2ccc(C(F)(F)F)cc2)CC1	11%	0%	0%	?	55%	?
COc1ccc(CN(C)CC(=O)Nc2ccccc2-c2ccccc2)c(OC)c1	3%	8%	-1%	?	52%	10µM*
Nc1ccc(C(=O)c2cccs2)cc1[N+](=O)[O-]	0%	1%	-1%	35%	-25%	52%
COc1ccc(N2CCN(C(=O)c3ccc4c(c3)NC(=O)C(CSCc3ccc(C)cc3)N4)CC2)cc1 (stereo not drawn)	?	-5%	-14%	6%	1%	-10%
O=C(Nc1ccc2c(c1)OCO2)c1cnc(Cl)c(Cl)c1	-7%	-15%	-4%	158%	-36%	114%
COc1ccc(-c2nc3ccccc3nc2-c2ccccc2)cc1	1%	8%	-1%	5%	4%	?
O=C(NCC(c1cccnc1)N1CCOCC1)Nc1ccccc1 (stereo not drawn)	-13%	-14%	4%	56%	-7%	9%
Cc1ccc(N2C(=O)CS(=O)C(c3ccccc3)C2=O)cc1C (stereo not drawn)	1.1µM*	-1%	0%	-11%	-26%	?
N#CC1CC(c2ccccc2)Nc2cc(Cl)ccc2N1 (stereo not drawn)	-22%	?	-7%	?	11µM*	136%
